Test results published in PubChem BioAssay (EPA / NIEHS).
Inconclusive results are not listed. Active and inactive are the calls of the source. How the source made its calls: active means hit-call score of the fitted dose curve at least 0.9, where 1 is the maximum; inconclusive means response in the unintended direction; inactive means score below 0.9.

The molecules below were run against Estrogen receptor (Homo sapiens) (UniProt P03372) (assay: OT_ERa_GFPERaERE_0120: Odyssey Thera (OT) 2-hour HeLa Transcription Induction Assay for Estrogen Receptor (AID 2283382)).
Chain of Estrogen receptor (Homo sapiens) (P03372 whole entry, looked up): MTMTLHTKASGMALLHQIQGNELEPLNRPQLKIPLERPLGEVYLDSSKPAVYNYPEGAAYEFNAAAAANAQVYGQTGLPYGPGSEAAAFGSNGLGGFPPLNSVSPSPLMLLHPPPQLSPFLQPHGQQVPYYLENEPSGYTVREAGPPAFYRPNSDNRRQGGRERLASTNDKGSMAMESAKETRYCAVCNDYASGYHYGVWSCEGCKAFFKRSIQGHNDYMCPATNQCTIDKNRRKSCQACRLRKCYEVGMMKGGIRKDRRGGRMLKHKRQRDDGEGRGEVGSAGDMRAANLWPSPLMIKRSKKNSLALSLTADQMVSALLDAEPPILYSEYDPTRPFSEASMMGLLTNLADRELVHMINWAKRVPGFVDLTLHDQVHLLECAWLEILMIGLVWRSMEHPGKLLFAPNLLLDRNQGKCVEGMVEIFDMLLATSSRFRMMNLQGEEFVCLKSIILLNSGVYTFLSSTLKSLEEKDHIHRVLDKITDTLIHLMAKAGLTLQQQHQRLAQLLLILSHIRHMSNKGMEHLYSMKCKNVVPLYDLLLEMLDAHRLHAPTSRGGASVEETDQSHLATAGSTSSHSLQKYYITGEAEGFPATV
Outline: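 HeLa, 384-well, 2 h chemical exposure; GFP reporter induction (ERE), fluorescence microscopy; high content image analysis; positive fitting direction vs DMSO.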
In the case of `COC(=O)CCC(=O)OC`, the outcome is reported as “inactive”. With `CCCCc1nc2cccnc2n1Cc1ccc(-c2ccccc2-c2nnn[nH]2)cc1` the outcome was “inactive”. With `CC(C)c1cccc(C(C)C)c1` the outcome was “inactive”. For `Cc1ccc(C(C)(C)C)c(O)c1`, the outcome was “inactive”. With `NC1CCCCC1` the outcome was “inactive”. With `CS(=O)(=O)c1ccc([C@@H](C[C@H]2CCC(=O)C2)C(=O)Nc2cnccn2)cc1Cl` the outcome was “inactive”. With `COc1ccc(C(=O)Nc2nc3ccccc3c(NCc3ccccc3)c2C#N)cc1` the outcome was “inactive”. For `CC1(C)C(=O)NC(=O)N1CO`, the outcome was “inactive”. With `O=C(O)c1[nH]n(-c2ccc(S(=O)(=O)O)cc2)c(=O)c1N=Nc1ccc(S(=O)(=O)O)cc1` the outcome was “inactive”. With `c1ccc2occc2c1` the outcome was “inactive”. `O=C(O)CC(O)(CC(=O)O)C(=O)O` was tested, and the outcome was “inactive”. For `CCCCCCC(CCCCCCCCCCC(=O)OCC(COC(C)=O)OC(C)=O)OC(C)=O` (centres undefined), the outcome was “inactive”. In the case of `CN(C)CCCN(C)CCCN(C)C`, the outcome is reported as “inactive”. In the case of `CCCCCCCC(=O)OC`, the outcome is reported as “inactive”. With `CCCCCCCCCCCCCCCCO` the outcome was “inactive”. `Oc1ccc(O)cc1` was tested, and the outcome was “inactive”.

The molecules below were run against Bile acid receptor (Homo sapiens) (UniProt Q96RI1) (assay: OT_FXR_FXRSRC1_0480: Odyssey Thera (OT) 8-hour HEK293T Protein-Complementation Assay for Farnesoid X receptor/SRC-1 Co-activator (AID 2283383)).
Chain of Bile acid receptor (Homo sapiens) (Q96RI1 whole entry, looked up, the tested form may be a part): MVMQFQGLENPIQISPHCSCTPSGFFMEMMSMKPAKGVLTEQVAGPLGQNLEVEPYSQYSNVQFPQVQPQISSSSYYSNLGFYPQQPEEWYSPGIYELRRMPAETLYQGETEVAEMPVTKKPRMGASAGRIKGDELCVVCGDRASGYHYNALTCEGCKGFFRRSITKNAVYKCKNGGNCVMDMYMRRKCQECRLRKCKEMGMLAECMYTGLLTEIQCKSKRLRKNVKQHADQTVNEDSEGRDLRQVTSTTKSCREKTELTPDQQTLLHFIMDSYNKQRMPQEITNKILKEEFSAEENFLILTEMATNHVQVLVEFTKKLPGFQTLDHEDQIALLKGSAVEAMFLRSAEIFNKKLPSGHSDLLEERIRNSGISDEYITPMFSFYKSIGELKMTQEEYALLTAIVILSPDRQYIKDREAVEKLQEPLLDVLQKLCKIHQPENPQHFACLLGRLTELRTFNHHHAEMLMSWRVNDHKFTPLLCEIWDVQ
Outline: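 Human kidney HEK293T cells carried FXR/SRC-1 fragment-complementation constructs. Compounds were added and incubated 8 h. Reporter reassembly upon receptor–co-activator interaction was then quantified by fluorescence, with curves fitted in the positive direction relative to DMSO.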
In the case of `CC(C)c1cccc(C(C)C)c1NC(=O)NS(=O)(=O)c1cc(C(C)(C)O)co1`, the outcome is reported as “inactive”. In the case of `COC(=O)CCC(=O)OC`, the outcome is reported as “inactive”. For `CCCCc1nc2cccnc2n1Cc1ccc(-c2ccccc2-c2nnn[nH]2)cc1`, the AC50 was 60.8 µM (active). `CC(C)c1cccc(C(C)C)c1` was tested, and the outcome was “inactive”. In the case of `CC(=O)S[C@H](C(=O)N[C@H]1Cc2ccccc2[C@H]2CCC[C@@H](C(=O)O)N2C1=O)C(C)C`, the outcome is reported as “inactive”. `Cc1ccc(C(C)(C)C)c(O)c1` was tested, and the AC50 was 60.6 µM (active). `O=C1c2c(O)cccc2Cc2cccc(O)c21` was tested, and the outcome was “inactive”. For `Cc1cn([C@H]2C=C[C@@H](CO)O2)c(=O)[nH]c1=O`, the outcome was “inactive”. For `COc1ccc(C(=O)Nc2nc3ccccc3c(NCc3ccccc3)c2C#N)cc1`, the outcome was “inactive”. With `CCCCC(CC)CO` (centres undefined) the outcome was “inactive”. In the case of `CC(C)COC(=O)CCCCC(=O)OCC(C)C`, the outcome is reported as “inactive”. With `CCCCCCC(C=O)=Cc1ccccc1` the AC50 was 50 µM (active). For `CCCCCCC(CCCCCCCCCCC(=O)OCC(COC(C)=O)OC(C)=O)OC(C)=O` (centres undefined), the outcome was “inactive”. `C=CCc1ccc(OC)c(OC)c1` was tested, and the outcome was “inactive”. In the case of `Nc1nc(Cl)nc2c1ncn2[C@H]1C[C@H](O)[C@@H](CO)O1`, the AC50 is reported as 15.2 µM (active). For `CC(=O)OC1CC(C)OC(C)O1` (centres undefined), the outcome was “inactive”.

What follows are molecules tested against Bile acid receptor (Homo sapiens) (UniProt Q96RI1) (assay: OT_FXR_FXRSRC1_1440: Odyssey Thera (OT) 24-hour HEK293T Protein-Complementation Assay for Farnesoid X receptor/SRC-1 Co-activator (AID 2283384)).
Outline: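 Compounds are applied to human kidney HEK293T cells expressing bait and prey fused to reporter protein fragments; after 24 h, reconstituted reporter fluorescence is measured. Activity is fitted as signal gain over DMSO.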
In the case of `CC(C)c1cccc(C(C)C)c1NC(=O)NS(=O)(=O)c1cc(C(C)(C)O)co1`, the outcome is reported as “inactive”. `COC(=O)CCC(=O)OC` was tested, and the outcome was “inactive”. In the case of `CCCCc1nc2cccnc2n1Cc1ccc(-c2ccccc2-c2nnn[nH]2)cc1`, the AC50 is reported as 78.2 µM (active). `COC(=O)CCCC(=O)OC` was tested, and the outcome was “inactive”. In the case of `Cc1ccc(C(C)(C)C)c(O)c1`, the AC50 is reported as 80.5 µM (active). `O=C1c2c(O)cccc2Cc2cccc(O)c21` was tested, and the outcome was “inactive”. In the case of `O=C(O)c1cccnc1`, the outcome is reported as “inactive”. In the case of `COc1ccc(C(=O)Nc2nc3ccccc3c(NCc3ccccc3)c2C#N)cc1`, the AC50 is reported as 14.4 µM (active). `CCCCC(CC)CO` (centres undefined) was tested, and the outcome was “inactive”. In the case of `O=C(O)c1[nH]n(-c2ccc(S(=O)(=O)O)cc2)c(=O)c1N=Nc1ccc(S(=O)(=O)O)cc1`, the outcome is reported as “inactive”. With `c1ccc2occc2c1` the outcome was “inactive”. `CC(C)COC(=O)CCCCC(=O)OCC(C)C` was tested, and the outcome was “inactive”. `CCCCCCC(C=O)=Cc1ccccc1` was tested, and the outcome was “inactive”. For `CCCCCCC(CCCCCCCCCCC(=O)OCC(COC(C)=O)OC(C)=O)OC(C)=O` (centres undefined), the outcome was “inactive”. `CN(C)CCCN(C)CCCN(C)C` was tested, and the outcome was “inactive”. For `C=CCc1ccc(OC)c(OC)c1`, the outcome was “inactive”. With `Nc1nc(Cl)nc2c1ncn2[C@H]1C[C@H](O)[C@@H](CO)O1` the AC50 was 21.1 µM (active).
